Screens from PubChem BioAssay.
A selection: hits, their analogues and other compounds. The true share with any hit is near 9.9%.
KDM4E inh: qHTS Assay for Inhibitors of Human Jumonji Domain Containing 2E (JMJD2E); Lysine-specific demethylase 4E (Homo sapiens), B2RXH2; hit rate 1.6% among 230,000; Potency, µM (highest dose often 57.1 µM), for inactives: at the highest dose activity change, negative = inhibition, hits mostly inhibitors; JMJD2E catalytic domain, FDH-coupled NADH fluorescence (FDH is formaldehyde dehydrogenase);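 also: 0% = wells with enzyme and -100% = buffer wells without enzyme; nearly all actives have a fitted effect of over 50% in size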
Target sequence (B2RXH2 1-337 limits assumed): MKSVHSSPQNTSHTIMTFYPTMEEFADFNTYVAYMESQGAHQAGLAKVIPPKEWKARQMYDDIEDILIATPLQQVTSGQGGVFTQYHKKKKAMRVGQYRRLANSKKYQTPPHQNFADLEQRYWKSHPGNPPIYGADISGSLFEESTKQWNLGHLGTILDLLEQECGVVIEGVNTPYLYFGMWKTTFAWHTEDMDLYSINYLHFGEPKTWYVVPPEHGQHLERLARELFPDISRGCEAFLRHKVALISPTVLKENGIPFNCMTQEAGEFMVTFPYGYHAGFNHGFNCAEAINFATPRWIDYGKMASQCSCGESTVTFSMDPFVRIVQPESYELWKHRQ
Tau fluor cs: Counterscreen qHTS for Inhibitors of Tau Fibril Formation, Fluorescence Polarization | tau K18 P301L Alexa594 fluorescence, heparin fibrillization | Potency, µM (titrated, usually from 57.7 µM), for the others: at the highest dose activity change, negative = decrease | hit rate 0.93% among 280,000 | AID 1463, 2008; also: nearly all actives have a fitted effect of over 55% in size
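Human tau K18 P301L (15 uM unlabeled, 0.24 uM Alexa 594-labeled) in 100 mM sodium acetate pH 7 with 20 uM heparin, 6 hr at 37 C. ThT 30 uM added, 1 hr ambient; Alexa 594 FP and total fluorescence read at 555/632 nm.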
Tau ThT inhib: qHTS for Inhibitors of Tau Fibril Formation, Thioflavin T Binding. AID 1460, 2008. Microtubule-associated protein tau (Homo sapiens), P10636. hit rate 2.1% among 270,000. Potency, µM (series often up to 57.4 µM), inactives show at the top dose activity, negative = inhibition, actives largely listed as inhibitors. recombinant tau K18 P301L, heparin-induced fibrillization, ThT fluorescence; also: nearly all actives have a fitted effect of over 55% in size
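Using a mix of unlabeled (15 uM) and Alexa 594-labeled (0.24 uM) tau K18 P301L, heparin-triggered fibrillization over 6 hr at 37 C was scored by ThT fluorescence.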
HPGD inh: qHTS Assay for Inhibitors of HPGD (15-Hydroxyprostaglandin Dehydrogenase) | AID 894, 2007 | Potency, µM, without a hit: at the top dose activity change, negative = inhibition, actives largely listed as inhibitors | 15-hydroxyprostaglandin dehydrogenase [NAD(+)] (Homo sapiens), P15428 | purified HPGD, NADH fluorescence kinetic, PGE2 substrate | hit rate 4.3% among 150,000; active = well fitted inhibition curve with a large enough effect, not every such curve was filed as active; inconclusive = small, poorly fitted or top-dose-only effect, or another doubt; inactive = no such curve, though single readings can be large or run the other way
Target sequence (P15428 whole entry, looked up): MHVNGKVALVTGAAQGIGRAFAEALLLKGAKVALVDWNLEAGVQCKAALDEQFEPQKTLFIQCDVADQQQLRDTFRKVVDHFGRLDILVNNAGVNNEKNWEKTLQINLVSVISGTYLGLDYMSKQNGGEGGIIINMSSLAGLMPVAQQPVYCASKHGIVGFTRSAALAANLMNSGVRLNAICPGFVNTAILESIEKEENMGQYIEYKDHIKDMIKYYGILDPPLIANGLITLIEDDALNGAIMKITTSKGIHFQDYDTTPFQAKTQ
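NADH formation kinetics: reaction with 30 uM PGE2 and 1 mM NAD+ (final), 20 nM enzyme, Tris-HCl pH 8 with Tween 20, after 15 min compound preincubation at room temperature. Fluorescence change, last versus first of five reads.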
Tau fibril FP: qHTS for Inhibitors of Tau Fibril Formation, Fluorescence Polarization. K18 P301L tau heparin fibrillization, Alexa594 FP, 6 h. Potency, µM (series often up to 57.7 µM), for inactives: top-dose activity, negative = inhibition, usual class: inhibitors. hit rate 0.39% among 280,000; also: nearly all actives have a fitted effect of over 55% in size
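FP of Alexa 594-tau after heparin (20 uM) induction. Substrate: human K18 P301L, 15 uM unlabeled, 0.24 uM labeled. Buffer 100 mM sodium acetate pH 7. 6 hr, 37 C.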
ALDH1A1 block: qHTS Assay for Inhibitors of Aldehyde Dehydrogenase 1 (ALDH1A1); Aldehyde dehydrogenase 1A1 (Homo sapiens), P00352; Purified ALDH1A1, NADH fluorescence, propionaldehyde substrate; Potency, µM (top dose mostly 75.3 µM), for the others: at the top dose activity, negative = inhibition, usual class: inhibitors; hit rate 7.3% among 220,000; active = well fitted inhibition curve with a large enough effect, not every such curve was filed as active; inconclusive = small, poorly fitted or top-dose-only effect, or another doubt; inactive = no such curve, though single readings can be large or run the other way;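 also: plate controls were no enzyme wells and a reference inhibitor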
Starred values were filed as active, the others as inactive; ? = inconclusive; . = not tested or not shown; [ ] = dose if it differs, or a comment. Unless noted, calls follow the shape of the dose curve; as a rule, active = well fitted curve in the direction sought with a large enough effect; inconclusive = small, poorly fitted or top-dose-only effect, or another doubt; inactive = no such curve, though single readings can be large; an effect the other way counts as inactive or inconclusive. Unless noted, % is scaled to controls: 0 for no effect and ±100 for the full control effect; potency is read from the fitted curve at half-maximal effect.

SMILES | KDM4E inh | Tau fluor cs | Tau ThT inhib | HPGD inh | Tau fibril FP | ALDH1A1 block
Cc1oc(=O)c(NC(=O)c2ccccc2)cc1C(N)=O | -7% | 6% | 3% | . | 8% | -17%
O=C(CC1SC(=Nc2ccccc2)N(CCc2ccccn2)C1=O)Nc1ccc(F)cc1 (centres undefined) | -2% | -16% | 3% | -17% | -2% | -14%
O=C(NC(=S)Nc1ccc(N2CCOCC2)cc1)c1cccc(Cl)c1 | -1% | ? | 13µM* | -23% | 9% | ?
Cc1ccc(/C=C/C(=O)NCc2ccc3c(c2)OCO3)o1 | -6% | 1% | -7% | ? | -3% | ?
CCCCNC(=S)NNC(=O)c1csc(C)c1CC | 6% | -18% | -14% | -18% | -7% | 4%
CCCCSc1nnc(CSc2nc3nc(C)cc(C)n3n2)o1 | 0% | -9% | -2% | 25µM* | -5% | -7%
COc1ccc(NC(=O)CN2C(=O)CCn3nc(-c4cccn4C)cc32)cc1Cl | . | -16% | 2% | . | 8% | .
COc1ccc(C(=O)N2CCC[C@@]3(CCN(Cc4nccs4)C3)C2)cc1 | . | . | . | -24% | . | 8.9µM*
CCOC(=O)c1c(C)nn(Cc2cccc(Cl)c2)c1N | 0% | -16% | -10% | 28µM* | -5% | 7%
COc1cccc(/C=C2\SC(=S)N(CC3CCCO3)C2=O)c1 (centres undefined) | 1% | -16% | ? | -20% | 1% | 3.2µM*
CC(NC(=S)Nc1ccc(S(=O)(=O)N2CCOCC2)cc1)C1CC2CCC1C2 (centres undefined) | 2% | ? | 5% | -6% | ? | 20µM*
Cc1cccc(Cn2ncc(Cl)c(Cl)c2=O)c1 | 1% | -5% | -11% | -11% | -3% | ?
CCOc1ccc(C(C)NC(=O)C2CCC2)cc1 (centres undefined) | 10% | -10% | -1% | 25µM* | -5% | -1%
O=C(Nc1ccc(Cl)c(Cl)c1)Nc1cc(S(=O)(=O)N2CCOCC2)ccc1N1CCCC1 | ? | 7.9µM*[quencher] | 5% | -21% | ? | ?
CCOC(=O)C1CCN(C(=O)COC(=O)CNC(=O)c2ccc(OC)cc2)CC1 | 2% | -3% | -5% | . | -5% | -6%
Cc1nc(Br)c(Br)c(C)c1Br | 9% | -2% | 0% | . | -4% | .
CC1=C(C(=O)O)N2C(=O)C(NC(=O)C(N)C3=CCC=CC3)C2SC1 (centres undefined) | ? | -26% | ? | -18% | ? | -11%
O=C1C(Cl)=C(Nc2cccc(O)c2)C(=O)N1Cc1ccccc1 | -25% | ? | 14µM* | . | -6% | ?
NC(=O)c1ccc(-n2nnnc2SCC(=O)c2ccc(O)c(O)c2)cc1 | 0.71µM* | -12% | -18% | . | -11% | ?
O=C(CN1CCN(Cc2ccccc2)CC1)c1c[nH]c2ccccc12 | -9% | -16% | ? | -7% | 1% | 25µM*
CSc1cccc(NC(=O)CC(c2cccs2)N2Cc3ccccc3C2=O)c1 (centres undefined) | . | ? | 11% | . | ? | .
CCOc1ccc(Cc2noc3c2C(=O)CC(C)(C)C3)cc1OCC | 8% | -11% | -5% | . | 4% | 11µM*
CC(C(=O)Nc1ccccc1-c1ccccc1)N1CCN(C(=O)c2ccccc2)CC1 (centres undefined) | 0% | -11% | -12% | . | -8% | 13µM*
COc1ccc(N=C2C(=Nc3ccc(OC)cc3)N(c3ccc(OC)cc3)C(=S)N2C(=O)c2ccc(OC)cc2)cc1 | -7% | -24% | 28µM* | -10% | -8% | ?
CCOC(=O)c1c(C)oc2c1c(C(c1cccnc1)N1CCOCC1)c(O)c1ccccc12 (centres undefined) | ? | ? | 18µM* | 22µM* | -5% | 7.1µM*
SMILES | KDM4E inh | Tau fluor cs | Tau ThT inhib | HPGD inh | Tau fibril FP | ALDH1A1 block
CC(C)OC(=O)CN1C(=O)S/C(=C/c2ccc(N3CCCCC3)o2)C1=O | ? | -8% | ? | -13% | 18% | 7.1µM*
COc1cccc(-c2nc(NC3CCNCC3)c3ccccc3n2)c1 | . | . | . | . | . | 32µM*
O=S(=O)(Nc1ncccn1)c1ccc(NC(=S)NCc2ccco2)cc1 | -7% | -12% | -16% | . | 2% | ?
O=c1cc(-c2cccc(O)c2)oc2c(O)c(O)ccc12 | 7.9µM* | -26% | ? | 3.2µM* | -5% | ?
Cn1c(NC(=O)COc2ccccc2)cc(=O)n(C)c1=O | -3% | -4% | -13% | -7% | 0% | 25µM*
COc1ccccc1CNC(=O)CCCN1C(=O)CSc2c1c(C)nn2-c1ccccc1 | . | 0% | -9% | . | 6% | .
CCCCCC(=O)NNC(=S)NC(=O)c1cccc([N+](=O)[O-])c1 | -4% | -17% | -7% | 10µM* | -6% | 1.3µM*
Cc1ccc(C(=O)OCn2ncc(Cl)c(Cl)c2=O)cc1 | 5% | 2% | 4% | 28µM* | 6% | 1.4µM*
CC(CCc1ccccc1)NC(=O)/C=C/c1ccccc1 (centres undefined) | 5% | -21% | -14% | -4% | -8% | 11µM*
COCCCNC(=O)c1ccc2c(=O)n(Cc3ccc4c(c3)OCO4)c(=S)[nH]c2c1 | 7% | -16% | -14% | -19% | -8% | 6%
CCCCC1C(=O)N(c2ccccc2)N(c2ccc(O)cc2)C1=O (centres undefined) | 3% | -25% | 16µM* | ? | ? | ?
Cc1noc(C)c1COC(=O)/C=C/c1ccccc1Cl | -6% | -13% | -14% | . | 13% | -1%
C[C@@H]1CN(Cc2nc(-c3cccs3)no2)C[C@H](C)O1 | -7% | 3% | 3% | . | -2% | -5%
COCCCNC(=O)c1ccc(N(C)S(=O)(=O)c2ccc(OC)cc2)cc1 | 7% | 0% | -8% | 1.1µM* | 1% | -5%
CNc1c([N+](=O)[O-])cnn1-c1cccc(Cl)n1 | 7% | 11% | 9% | . | 5% | 1%
COC(=O)c1c(NC(=O)c2nc3nc(C)cc(C(F)F)n3n2)sc2c1CCC2 | 5% | -17% | ? | -14% | 3% | 13µM*
